# Out of some 52,000 compounds screened, about 4,300 (8.3%) were called active. The entries come from a sample that favours actives as a whole. Unmarked numbers belong to inactive results. Cut-off read from the data, not from the text of the source: active = survival mostly below about 52% (no sharp cut-off); inactive = mostly above about 56%.
# System: DeltatarO mutant
# Experiment: growth inhibition of S. aureus wild type versus tarO mutant, primary screen, teichoic acid synthesis inhibitors, RN4220, OD600 (AID 463173)
# Conditions: OD600, 18 h, stronger effect = lower value, screened at 18.75 µg/mL (by protocol)
row,SMILES,survival
1,CCc1ccc(-n2c(=O)c3cccnc3n2CC(=O)Nc2ccccc2C(F)(F)F)cc1,71%
2,O=C(COc1ccccc1[N+](=O)[O-])Nc1ccc(-c2nc3ccccc3s2)cc1,63%
3,CCOc1ccc(C(=O)Nc2nnc(SCc3cc(=O)c4cc(C)ccc4[nH]3)s2)cc1,91%
4,COc1ccc(-c2noc(-c3ccc(N4CCCCC4C)c([N+](=O)[O-])c3)n2)cc1OC (stereo unspecified),104%
5,COCCN=Cc1c(NCCOC)nc2ccccn2c1=O,103%
6,CC(=O)Nc1ccc(C2Sc3ccccc3NC3=C2C(=O)c2ccccc23)cc1 (stereo unspecified),116%
7,CCCN1CCN(CCCNC(=O)c2cc3c(Cl)nc4ccccc4c3s2)CC1,116%
8,Cc1ccc(NC(=O)c2c(NC(=O)c3ccccc3)sc3c2CCC3)cc1,76%
9,CC(=O)c1ccc(NC(=O)c2nc(-c3ccccc3)n(-c3ccc(Cl)cc3)n2)cc1,49% (active)
10,COc1cc([N+](=O)[O-])ccc1NC(=O)N1CCC2(CC1)Nc1ccccc1-n1cccc12,37% (active)
11,COc1ccc(NC(=O)c2cc3c(C)nn(-c4ccccc4)c3s2)c(OC)c1,59%
12,CCCCNC(=O)c1ccc2c(c1)NC(=O)C(CS(=O)(=O)Cc1ccc(F)cc1Cl)N2 (stereo unspecified),74%
13,COc1cc(NC(=O)c2c(C)nn(-c3ccc(F)cc3)c2-n2cccc2)cc(OC)c1,78%
14,Cc1nn(C(C)C(=O)NCc2ccco2)c(=O)c2nn(-c3ccccc3)c(C)c12 (stereo unspecified),37% (active)
15,COc1ccc(OC)c2sc(N3CCN(C(=O)C4COc5ccccc5O4)CC3)nc12 (stereo unspecified),88%
16,N#Cc1c(C(F)(F)F)cc(=O)n2c1[nH]c1ccccc12,37% (active)
17,O=C(Cc1ccc(F)cc1)Nc1nnc2n1CCS2,52% (active)
18,Cc1c(C(=O)Nc2ccccc2F)sc2nc3n(c(=O)c12)CCC3,87%
19,COc1ccc(N2C(=O)CS(=O)(=O)C23C(=O)N(Cc2ccccc2F)c2ccccc23)cc1Cl (stereo unspecified),75%
20,CCN(CC)N=Nc1ccc(NC(C)=O)cc1,113%
21,CCOC(=O)c1c(S(=O)(=O)NCC(=O)N2CCN(c3ccccc3OC)CC2)c(C)n(C)c1C,77%
22,COc1ccc(Cl)cc1NC(=O)c1c(C(=O)Nc2cccc(C)c2C)sc2nc(C)cc(=O)n12,74%
23,CCOc1ccccc1NC(=O)c1ccc2c(Cl)c3c(nc2c1)CCCC3,35% (active)
24,CCc1cccc(C)c1NC(=O)CN1CCN(Cc2ccccc2Cl)S1(=O)=O,126%
25,O=c1c2cn[nH]c2nc(SCc2cccc(Br)c2)n1-c1ccc(Cl)cc1,122%
26,O=C(NCc1ccc2c(c1)CCN2C(=O)c1ccncc1)c1ccccc1F,117%

row,SMILES,survival
1,CCc1nnc2c3ccccc3nc(Nc3ccc(F)c(Cl)c3)n12,62%
2,CCOC(=O)c1ccc(Nc2nc3nonc3nc2NCc2ccco2)cc1,5% (active)
3,O=C(Nc1ccc(Cl)c(-c2nc3ccccc3o2)c1)c1ccc(-c2cccc([N+](=O)[O-])c2)o1,37% (active)
4,Cc1ccc(Cn2c(=O)n(CCCCC(=O)NCCc3ccc(Cl)cc3)c(=O)c3ccccc32)cc1,96%
5,COc1ccc(C(=O)Nc2cc(NC(=O)c3ccco3)ccc2OC)cc1Cl,54%
6,COc1ccc(-c2ccc(CNCCCSc3nnnn3C)o2)cc1Cl,79%
7,CCc1ccccc1N(CC)C(=O)C1CCN(c2ncnc3c2nc2n3CCCCC2)CC1,83%
8,Cc1cccc(NC(=O)CSc2nc3n[nH]c(C)c3c(=N)n2-c2cccc(Cl)c2)c1,55%
9,CCCCNc1ccc(-c2nc(-c3ccco3)no2)cc1[N+](=O)[O-],57%
10,CCC(=O)Nc1ccc2nc(SCc3ccccc3)sc2c1,76%
11,CCOC(=O)c1ccc(N2C(=O)c3n[nH]c(-c4ccco4)c3C2c2ccc(OC)cc2OC)cc1 (stereo unspecified),89%
12,Cc1cccc(-c2nc(CSCC(=O)N3CCN(c4ccccc4)CC3)c(C)o2)c1,17% (active)
13,CCOc1ccc(C2C(C(=O)Nc3ccc(C)cc3C)=C(C)Nc3c(C(=O)Nc4ccc(C)cc4)cnn32)cc1OC (stereo unspecified),94%
14,CC(=O)Nc1ccc(NC2OC(=O)c3ccccc32)cc1 (stereo unspecified),50%
15,COc1ccccc1-c1c(C(F)(F)F)oc2c(CN3CCCCC3C)c(O)ccc2c1=O (stereo unspecified),62%
16,COc1ccc(Cl)cc1NC(=O)CN(c1cccc(C)c1C)S(=O)(=O)c1ccccc1,72%
17,COCc1nc2ccccc2n1CCOc1cccc(C)c1,39% (active)
18,CC(=O)c1ccc(S(=O)(=O)Nc2cccc(-c3ccc(N4CCCC4)nn3)c2)cc1,89%
19,CCc1ccccc1NC(=O)[C@@H](c1ccccc1)N1Cc2ccccc2C1=O,4% (active)
20,Cc1ccc(-c2cc(C(=O)NCc3ccccc3Cl)c3ccccc3n2)cc1C,68%
21,Cc1cccc(-c2nc(CCNC(=O)c3ccc(Br)o3)cs2)c1,89%
22,O=C(Nc1ccccc1)NC1(C(=O)NCc2ccc3c(c2)OCO3)CCCCC1,6% (active)
23,Nc1nn(-c2ccccc2)nc1C(=O)OCc1ccccc1,58% (active)
24,CC(=O)Nc1ccc(Nc2c(CCC(C)C)c(C)c(C#N)c3nc4ccccc4n23)cc1,136%
25,Cc1cccc(C(=O)n2nc(-c3cccnc3)nc2NCc2ccc(F)cc2)c1,54%
26,CCNC(=S)N1CCC(NC(=O)c2ccccc2)CC1,110%

row,SMILES,survival
1,CCN(CC)S(=O)(=O)c1ccc2oc(C(=O)N(C)Cc3ccccc3)c(C)c2c1,40% (active)
2,COc1ccc(-c2cn3c(n2)sc2cc(C(=O)Nc4ccc(F)cc4Cl)ccc23)cc1,61%
3,Cc1ccc(CNC(=O)CCN2C(=O)C(C)Oc3ccc(C)cc32)cc1 (stereo unspecified),128%
4,O=C(CSCn1nnc2c(=O)[nH]c(Cc3ccc(F)cc3)nc21)Nc1ccccc1,52%
5,Cc1ccc(CNC(=O)c2ccc(CSCc3cccc(C)c3)o2)cc1,93%
6,CCOC(=O)c1c(-c2ccc(C)cc2)csc1NC(=O)c1cc(-c2ccc(C)c(F)c2)on1,55%
7,Cc1cccc(-c2cc(-c3ccccc3)nc(SCC(=O)Nc3ccccc3)c2C#N)c1,67%
8,COCCn1c(=O)[nH]c2cc(C(=O)N3CCN(c4ccc(F)cc4)CC3)ccc2c1=O,70%
9,Cc1cccc(NC(=O)CSc2nc(-c3ccco3)cc(C(F)(F)F)n2)c1C,69%
10,Cc1nn(CCCC(=O)Nc2cc(C(F)(F)F)ccc2Cl)c(=O)c2c1sc1ccccc12,78%
11,Cc1ccc(NC(=O)CN2C(=O)C(C)(C)c3ccccc32)cc1,78%
12,Cc1cc(Oc2c(C(F)(F)F)oc3c(CN4CCC(C)CC4)c(O)ccc3c2=O)cc(C)c1Cl,70%
13,CCC1CN(C(=O)NCc2cccc(OC)c2)c2cc(Cl)ccc2O1 (stereo unspecified),43% (active)
14,Cc1cccc(Cn2cc(S(=O)(=O)c3cccc(C)c3)c(=O)c3cc(F)c(N4CCOCC4)cc32)c1,76%
15,CCC(Nc1ccc(-c2nc(-c3ccco3)no2)cc1[N+](=O)[O-])c1ccccc1 (stereo unspecified),53%
16,COc1ccc(-c2c(C)c3cc(OC(=O)N4CCOCC4)ccc3oc2=O)cc1,79%
17,CCOc1ccc(NC(=O)CC2C(=O)N(c3ccc(OC)cc3)C(=O)N2C2CCCCC2)cc1 (stereo unspecified),110%
18,CC(=O)Nc1ccc(NC(=O)C2CCN(c3c(NC(C)=O)c(C)nn3-c3ccccc3)CC2)cc1,67%
19,Cc1ccc(-n2nnnc2CNC(=O)C(C)C)cc1C,105%
20,CCCOc1cccc(NC(=O)c2c(-c3ccccc3Cl)noc2C)c1,37% (active)
21,CCCCc1nn2c(=O)cc(COC(=O)c3cccc(Cl)c3)nc2s1,67%
22,O=C(NCCc1csc(-c2cccc(F)c2)n1)c1ccc(Br)o1,83%
23,Cc1cccc(NCN2C(=O)S/C(=C/c3ccc(N(C)C)cc3)C2=O)c1,73%
24,Cc1ccc(NC(=O)Cn2c(=O)n(CCc3ccccc3)c(=O)c3c4c(sc32)CCCC4)cc1C,97%
25,Cc1cc(C)cc(NC(=O)C(=O)NCC(c2ccc3c(c2)OCO3)N2CCOCC2)c1 (stereo unspecified),107%
26,CCCCNC(=O)CCn1c(=O)c2cccn2c2ccc(F)cc21,41% (active)

row,SMILES,survival
1,O=C(C1CCCCC1)N1CCN(c2ncnc3c2cnn3-c2ccccc2)CC1,101%
2,CCOc1ccc(NC(=O)c2cc(S(=O)(=O)N3CCCCCC3)cn2C)cc1,120%
3,Cc1scc(CN2CCN(c3ccc(F)cc3)CC2)c1C,64%
4,O=C(Nc1ccc(F)c(Cl)c1)C1CCN(c2ncccn2)CC1,63%
5,COc1cc(C(=O)N2CCC(c3nc4ccccc4o3)CC2)cc(OC)c1OC,91%
6,O=C(CSc1nc(-c2ccc(Cl)cc2)nc2c1Cc1ccccc1O2)N1CCCCC1,96%
7,Cc1cc2nc(-c3cccc(NC(=O)c4cccc5ccccc45)c3)oc2cc1C,57%
8,CCCCOc1ccc(Cn2c(=O)oc3ccc(C)cc32)cc1OC,36% (active)
9,O=C(Nc1ccc2nc(SCC(=O)N3CCOCC3)sc2c1)c1cccc(Br)c1,29% (active)
10,COc1ccc(Cl)cc1C(=O)NCc1nc(-c2cccc(C)c2)no1,48%
11,Cc1ccc(CNC(=O)C2CCC(CNS(=O)(=O)c3ccc4c(c3)CCCC(=O)N4)CC2)cc1 (stereo unspecified),79%
12,CC(NC(=O)C(=O)Nc1c2c(nn1-c1ccc(F)cc1)CSC2)c1ccccc1 (stereo unspecified),-2% (active)
13,CCOC(=O)c1c(NC(C)=O)sc2c1CCC2,77%
14,COc1ccccc1Cn1cc(C(=O)c2ccc(C)cc2)c(=O)c2cc(C)ccc21,112%
15,COCCn1c(COc2cccc(OC)c2)nnc1SCC(=O)NC1CCCC1,82%
16,CCOC(=O)c1ccc(NC(=O)Cn2cc(C(=O)C3CC3)c3ccccc32)cc1,68%
17,CCOC(=O)CSc1nc2sc3c(c2c(=O)n1Cc1ccccc1)CC(C)CC3 (stereo unspecified),64%
18,NC(=O)NC(=O)c1nc2nonc2[nH]c1=O,91%
19,COC(=O)c1ccc(C(=O)OC)c(NC(=O)c2c(-c3ccccc3)noc2C)c1,147%
20,CN1C(C(=O)Nc2cccc(O)c2)=CC(c2cccs2)=NS1(=O)=O,87%
21,CSc1cccc(NC(=O)Cn2nc(C)c3sc4ccccc4c3c2=O)c1,83%
22,CCOCCCN(Cc1ccco1)C(=O)c1cc2c(=O)[nH]c3ccc(C)cc3c2s1,88%
23,N#CC(C#N)=C(N)/C(C#N)=C/c1cccs1,81%
